From PubChem BioAssay
Several values for one entry are separate records, joined by “and”; a condition that tells them apart may be missing. Equal entries are not always repeated. Activity calls are given as the source filed them. Unless noted, the rule behind the calls is not given here.

What was measured:
[1] = system: XIP peptide (Xip251-270) binding; assay: XIP fragment 251-270 binding compounds – biochemical, small-molecule microarray, fluorescence 635/667 nm, 0.1 µg/mL protein, primary screen (AID 1182); conditions: fluorescent protein binding, 635 nm, higher = more signal, called active from +8 up or from −8 down
[2] = system: XIP peptide (Xip251-270); assay: compounds binding XIP fragment 251-270 – biochemical, small-molecule microarray, fluorescence 635/667 nm, 0.5 µg/mL protein, primary screen (AID 1183); conditions: fluorescence 635 nm, higher = more signal
[3] = blood-stage malaria parasite viability loss – strain 3D7, DAPI fluorescence, 100 nL, primary screen (AID 1184);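 note: parasites grown inside human red blood cells in medium with human serum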; conditions: P. falciparum 3D7 growth, 3 d, higher = more signal
[4] = biological target: Homeobox protein Hox-A13 (Mus musculus) (UniProt Q62424); assay: disruptors of Hoxa13 oligonucleotide interaction – biochemical, fluorescence polarization, labeled oligonucleotide, primary screen (AID 1185); conditions: Hoxa13:DNA binding, 15 min, higher = more signal, called active from +8 up or from −8 down
Chain of Homeobox protein Hox-A13 (Mus musculus) (Q62424 whole entry, looked up): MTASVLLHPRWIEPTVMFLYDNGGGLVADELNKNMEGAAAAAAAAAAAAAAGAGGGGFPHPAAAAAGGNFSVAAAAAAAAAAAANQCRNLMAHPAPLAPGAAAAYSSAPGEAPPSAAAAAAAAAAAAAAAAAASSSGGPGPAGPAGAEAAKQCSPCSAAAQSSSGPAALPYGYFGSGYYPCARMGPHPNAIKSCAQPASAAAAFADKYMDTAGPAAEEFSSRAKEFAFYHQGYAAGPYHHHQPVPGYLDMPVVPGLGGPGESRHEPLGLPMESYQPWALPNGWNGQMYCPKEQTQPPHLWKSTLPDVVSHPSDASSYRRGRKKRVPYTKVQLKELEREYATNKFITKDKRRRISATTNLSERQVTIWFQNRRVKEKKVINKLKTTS

[5] = blockers of DNA damage checkpoint Chk1 activation – imaging, HeLa, hydroxyurea, phospho-Chk1 antibody, percent positive cells, primary screen (AID 1186); conditions: hydroxyurea-induced phospho-Chk1 immunofluorescence imaging, higher = more signal
[6] = blockers of DNA damage checkpoint Chk1 activation – imaging, HeLa, hydroxyurea, phospho-Chk1 nuclear intensity, primary screen (AID 1187); conditions: hydroxyurea-induced phospho-Chk1 immunofluorescence imaging, higher = more signal

Row | Structure (SMILES) | composite z-score [1] | composite z-score [2] | z-score [3] | z-score [4] | z-score [5] | z-score [6]
1 | COC(=O)[C@@]1(Cc2ccccc2)[C@H]2c3cc(C(=O)N(C)C)n(Cc4ccc(C)c(F)c4F)c3C[C@H]2CN1C(=O)c1ccccc1 | -0.103 (inactive) and -0.157 (inactive) | 0.639 and 0.462 | -1.74 and -1.65 | -4.22 (inactive) and -3.34 (inactive) | -0.387 (inactive) and 0.293 (inactive) | -0.653 (inactive) and 0.169 (inactive)
2 | C=CCN(C(=O)C1N(CCOCCO)C(=O)C2C(C(=O)O)C3C=CC21O3)c1ccc(OC)cc1 (centres undefined) | -0.675 (inactive) and -0.315 (inactive) | 0.138 and 0.24 | 0.301 and -0.0133 | -1.06 (inactive) and -0.636 (inactive) | 0.0962 (inactive) and 0.399 (inactive) | -0.087 (inactive) and 0.191 (inactive)
3 | CC(C)N1CC=CC23O[C@@H]4C=CCCOC(=O)C4[C@H]2C(=O)N(C(C)CO)[C@@H]3C1=O (some centres undefined) | 1.78 (inactive) and 0.425 (inactive) | 0.716 and -0.58 | -0.819 and -0.728 | -3.49 (inactive) and -4.21 (inactive) | -0.161 (inactive) and -0.496 (inactive) | -0.309 (inactive) and -0.538 (inactive)
4 | C=CCN(CCCCC)C(=O)C1N(C(C)(C)CO)C(=O)C2C(C(=O)O)C3C=CC21O3 (centres undefined) | -0.53 (inactive) and -1 (inactive) | -0.417 and -1.97 | -0.0999 and 0.86 | -0.598 (inactive) and 0.0686 (inactive) | 0.0341 (inactive) and -0.15 (inactive) | 0.436 (inactive) and 0.287 (inactive)
5 | CCOC(=O)c1ccc(NC(=O)O[C@H]2[C@H](OC(=O)Nc3ccccc3)[C@H](OC(=O)Nc3ccccc3)[C@@H](OC)O[C@@H]2CO)cc1 | 0.706 (inactive) and 1.24 (inactive) | 0.844 and 0.901 | -2.51 and -2.22 | -1.14 (inactive) and -4.8 (inactive) | 0.143 (inactive) and 0.494 (inactive) | 0.337 (inactive) and 0.629 (inactive)
6 | CC(C)OC(=O)C=C1C[C@@H](c2ccccc2)O[C@@H](c2ccccc2)O1 | -0.0817 (inactive) and 0.574 (inactive) | 0.686 and 0.831 | -0.129 and 0.276 | -3.55 (inactive) and -3.56 (inactive) | -0.502 (inactive) and -0.334 (inactive) | -0.687 (inactive) and -0.132 (inactive)
7 | C=CCN(C(=O)C1N(CCOCCO)C(=O)C2C(C(=O)O)C3C=CC21O3)C(C)(C)C (centres undefined) | -0.348 (inactive) and -0.346 (inactive) | 0.102 and -0.294 | -0.283 and -0.145 | -1.32 (inactive) and -0.575 (inactive) | -0.262 (inactive) and -0.147 (inactive) | -0.47 (inactive) and 0.312 (inactive)
8 | C=CCN(CCCCC)C(=O)C1N(CCOCCO)C(=O)C2C(C(=O)O)C3C=CC21O3 (centres undefined) | 0.901 (inactive) and -0.15 (inactive) | 0.571 and -1.58 | 0.234 and 0.841 | -1.09 (inactive) and -0.752 (inactive) | 0.0583 (inactive) and 0.485 (inactive) | 0.233 (inactive) and -0.0615 (inactive)
9 | CCOC(=O)c1ccc(NC(=O)O[C@H]2[C@H](OC(=O)Nc3ccccc3)[C@@H](OC(=O)Nc3ccccc3)[C@@H](OC)O[C@@H]2CO)cc1 | 1.73 (inactive) and 0.466 (inactive) | 0.928 and 0.91 | -1.89 and -2.47 | -3.34 (inactive) and -4.61 (inactive) | 0.416 (inactive) and -0.71 (inactive) | 0.161 (inactive) and -0.827 (inactive)
10 | C=C[C@@H](OC)[C@H](O)c1ccc(O)c(F)c1 | -0.25 (inactive) and -2.1 (inactive) | 0.116 and 0.444 | 0.295 and 0.636 | -0.933 (inactive) and 0.017 (inactive) | 0.591 (inactive) and -0.353 (inactive) | 0.496 (inactive) and 0.357 (inactive)
11 | COC(=O)c1c2oc(c1C(=O)OC)C(=O)N[C@@H](Cc1ccccc1)Cn1cc(nn1)C1(CCCCC1)NC(=O)N[C@H](CO)CC2 | 0.398 (inactive) and -0.338 (inactive) | 0.762 and 0.215 | 0.53 and 1.25 | -4.76 (inactive) and -2.08 (inactive) | -0.496 (inactive) and 0.267 (inactive) | 0.184 (inactive) and 0.279 (inactive)
12 | C[N+](C)(C)CCCCNC(=O)[C@H]1C[C@H]2C(=O)N[C@@H](CCCC[N+](C)(C)C)C(=O)N2[C@H]1c1cccc(OCCO)c1 | 1.64 (inactive) and 0.768 (inactive) | 0.921 and 0.684 | 0.211 and -0.244 | -1.74 (inactive) and -2.51 (inactive) | -0.885 (inactive) and -0.42 (inactive) | -0.771 (inactive) and -0.16 (inactive)
13 | C=CCN(Cc1ccccc1)C(=O)C1N(c2c(Cl)cccc2CO)C(=O)C2C(C(=O)O)C3C=CC21O3 (centres undefined) | 0.297 (inactive) and -0.407 (inactive) | -2.24 and -0.403 | -0.0029 and -1.42 | 0.428 (inactive) and -1.12 (inactive) | -0.544 (inactive) and -0.696 (inactive) | -0.649 (inactive) and -0.167 (inactive)
14 | C[N+](C)(C)CCCCCCNC(=O)[C@@H]1C[C@@H]2C(=O)N[C@@H](CCCC[N+](C)(C)C)C(=O)N2[C@@H]1c1ccc(O)cc1 | 0.134 (inactive) and 0.316 (inactive) | 0.907 and 0.898 | 0.202 and -0.0272 | -0.929 (inactive) and -2.3 (inactive) | 0.556 (inactive) and 0.31 (inactive) | 0.424 (inactive) and 0.327 (inactive)
15 | CC(CO)N1C(=O)[C@@H]2C3C(=O)OCCC=C[C@H]3OC23C=CCN(CCN2CCOCC2)C(=O)[C@@H]13 (some centres undefined) | -0.163 (inactive) and 0.286 (inactive) | -0.0259 and 0.321 | -0.195 and 0.513 | -6.39 (inactive) and -7.63 (inactive) | 0.079 (inactive) and 0.456 (inactive) | -0.204 (inactive) and 0.371 (inactive)
16 | C=CCN(CCCCC)C(=O)C(c1cccs1)N(C(=O)/C=C\C(=O)O)c1c(Cl)cccc1CO (centres undefined) | -0.527 (inactive) and 0.809 (inactive) | -1.88 and -0.229 | 0.114 and -0.445 | -0.0384 (inactive) and -1.57 (inactive) | 0.79 (inactive) and 0.313 (inactive) | 0.728 (inactive) and 0.468 (inactive)
17 | CCOC(=O)C[C@H]1[C@H](OC(=O)c2ccccc2-c2ccccc2)[C@@H](NC(=O)Cc2ccc(OC)cc2)c2cc(OCCCO)ccc2N1C(=O)c1ccc2ccccc2n1 | -0.432 (inactive) and 0.387 (inactive) | -0.398 and 0.0791 | -0.543 and -0.616 | -1.67 (inactive) and -0.554 (inactive) | -0.015 (inactive) and -0.308 (inactive) | 0.0414 (inactive) and -0.162 (inactive)
18 | CC(C)[Si]1(C(C)C)OCc2cc(CCCc3cc4c(c(CCc5ccccc5)n3)[Si](C(C)C)(C(C)C)OC4)nc(CCc3ccccc3)c21 | -0.189 (inactive) and -0.0317 (inactive) | -1.31 and -0.189 | 0.0742 and 1.55 | -1.38 (inactive) and -0.138 (inactive) | -0.72 (inactive) and 0.618 (inactive) | -0.625 (inactive) and -0.0158 (inactive)
19 | C=C[C@H](C)[C@H](O)c1ccc(O)c2ccccc12 | -0.389 (inactive) and -0.742 (inactive) | -0.236 and 0.788 | 0.138 and 0.719 | -3.07 (inactive) and -2.91 (inactive) | -1.1 (inactive) and -1.31 (inactive) | -0.114 (inactive) and -0.271 (inactive)
20 | CN1C(=O)C2CC=C([C@H]3Oc4ccccc4S(=O)(=O)N4CCC[C@@H]34)CC2C1=O (some centres undefined) | -0.0989 (inactive) and 0.181 (inactive) | -0.128 and -1.09 | -0.292 and -0.542 | -2 (inactive) and -1.92 (inactive) | 0.0695 (inactive) and 0.549 (inactive) | -0.12 (inactive) and 0.575 (inactive)
21 | CCC[C@@H]1C[C@@]1(CCC)[C@@H](NC(=O)c1ccc(-c2ccccc2)cc1)c1cccc(Cl)c1 | 0.176 (inactive) and 0.184 (inactive) | -0.659 and 0.146 | -0.687 and -1.16 | -3.47 (inactive) and -5.25 (inactive) | 0.722 (inactive) and 0.514 (inactive) | -0.198 (inactive) and 0.301 (inactive)
22 | C=CCN(Cc1ccccc1)C(=O)C1N(C(C)(C)CO)C(=O)C2C(C(=O)O)C3C=CC21O3 (centres undefined) | 0.102 (inactive) and -0.207 (inactive) | 0.234 and -0.526 | 0.379 and -0.247 | -0.255 (inactive) and -0.187 (inactive) | -0.401 (inactive) and -0.113 (inactive) | -0.326 (inactive) and -0.297 (inactive)
23 | C=C[C@H](C)[C@@H](O)c1ccc(OCCO)cc1 | -0.301 (inactive) and -0.375 (inactive) | 0.112 and 0.861 | 0.394 and 0.709 | -1.51 (inactive) and -0.976 (inactive) | 0.845 (inactive) and -1.4 (inactive) | 0.121 (inactive) and -0.859 (inactive)
24 | C=CCN(CCCCC)C(=O)C1N(c2ccc(CCO)cc2)C(=O)C2C(C(=O)O)C3C=CC21O3 (centres undefined) | -0.53 (inactive) and -0.482 (inactive) | 0.668 and 0.706 | 0.062 and -0.336 | -2.29 (inactive) and -2.06 (inactive) | -0.0956 (inactive) and 0.477 (inactive) | 0.0364 (inactive) and 0.181 (inactive)
